Five compounds from PubChem BioAssay can be followed below.

Assay [1] can be described thus: inhibitors of TNFa-induced NFkB p65 translocation, primary screen, imaging, HUVEC, MLSMR starter and 10KST1 sets (AID 438;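 active means inhibition above 20% together with a positive visual image hit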;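 further: compound added about 3h40 before a 20 min TNFalpha stimulation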;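 on inhibition: signal is the nuclear over cytoplasmic p65 intensity ratio per well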). As to conditions: HUVEC TNFa-induced p65 nuclear translocation; cell count: measured here: nuclei count (cytotoxicity indicator), at 2.08 µM; inhibition: at 2 µM, stronger effect = higher value, 0% TNFa-plus-vehicle, 100% no-TNFa wells.
Assay [2] can be described thus: endothelial E-selectin expression blockers – imaging, HUVEC, immunofluorescence, MLSMR starter and 10KST1 sets, primary screen (AID 487;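 active means visually confirmed hit in the image check and inhibition above 20%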;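 on inhibition: signal is fraction of cell area covered by stained E-selectin grains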;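 on nuclei count: 100% = median nuclei count of all wells on the same plate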). As to conditions: HUVEC TNFalpha-induced E-selectin immunofluorescence imaging, at 2 µM; inhibition: stronger effect = higher value; nuclei count: measured here: cell number, toxicity.
Assay [3] is described as follows: Primary imaging screen for DUSP6 inhibitors that restore phospho-Erk in transfected HeLa cells, chemical complementation (AID 609;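 active means compounds giving at least 50% inhibition in the cell-based MKP-3 phosphatase rescue imaging test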;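 on inhibition: phospho-Erk level distribution per well compared with pooled transfected vehicle control wells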). The following applies: HeLa MKP-3 transfected, phospho-Erk imaging KS statistic, at 10 µM, cells stimulated with TPA for 15 min.
The target of assay [4] is Dual specificity protein phosphatase 6 (Homo sapiens) (UniProt Q16828). The assay is described as above. As to conditions: HeLa MKP-3 transfected, phospho-Erk imaging KS statistic; at 10 µM; stronger effect = higher value; cells stimulated with TPA for 15 min.
The target of assay [5] is Voltage-gated potassium channel subunit beta-2 (Rattus norvegicus) (UniProt P62483). Nature of the assay: inhibitors of rat Kvbeta2 reductase activity – biochemical, NADPH fluorescence, primary screen (AID 622;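 active means fluorescence slope higher than the sample average by over 3 SD, cut at about -0.22 in these data, passing the limit was not always enough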;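 further: slope of raw intensity against log time taken from 70 to 1610 s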). The following applies: recombinant KvBeta, 4-cyanobenzaldehyde reduction, at 10 µM, stronger effect = higher value.
Assay [6] has the same target. Nature of the assay: enhancers of rat Kvbeta2 NADPH turnover – biochemical, NADPH fluorescence, primary screen (AID 623;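 active means NADPH fluorescence slope more negative than the mean of all samples by about 3 SD, 99.7% confidence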;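 further: fluorescence intensity change per second fitted from 20 to 320 s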). As to conditions: Recombinant KvBeta, NADPH fluorescence decrease slope, 10 min; at 10 µM; stronger effect = lower value.
The target in assay [7] is Alpha-2C adrenergic receptor (Homo sapiens) (UniProt P18825). As to the kind of experiment: compounds altering alpha2C-coupled GIRK flux – cell-based, HEK293 alpha2C/GIRK1/2, thallium flux, primary screen (AID 624;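 active means fluorescence slope after compound addition differing from the mean of all screened samples at 99.7% confidence, in either direction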;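 further: slope of fluorescence ratio to pre-addition baseline per second over 15 to 24 s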). The following applies: thallium flux BTC fluorescence, at 10 µM, actives lie on both sides.
A short description of assay [8]: inhibitors of larval lipid processing in zebrafish, primary screen, whole organism, PED6 fluorescence, gall bladder and intestine (AID 686;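 active means a full or partial loss of lipid-probe fluorescence in the fish gall bladder, intestine or both, judged by eye; inactive means no fluorescence loss, or compound toxic to the fish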;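 further: larvae 5 to 7 days old with five fish per well; signal comes from phospholipase A2 cleavage of quenched PED6 carried via bile; overnight exposure to compound and PED6 before scoring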). The following applies: Zebrafish larvae PED6 lipid processing, fluorescence scoring; screened at 20 µM (by protocol).
The nature of assay [9]: loss of swimming-algae plug formation – whole organism, Chlamydomonas reinhardtii, WT vs cilia-less mutant, absorbance, 96-well, primary screen (AID 463189).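 Further: 0% = wild type cc124 cells in DMSO and 100% = ciliumless bld1 mutant cells.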 As to conditions: Chlamydomonas reinhardtii gravitaxis, OD600 absorbance, 2 days; at 10 µM; stronger effect = higher value.
Assay [10] can be described thus: blockers of RIG-like receptor reporter activation – cell-based, Sendai virus stimulus, luciferase, 10K MLSCN set, TLR/RLR signaling modifier project, primary screen (AID 602276;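 active means inhibition at or above 50% at 10 µM; inactive means inhibition below 50%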;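 further: firefly luciferase from ISG56 promoter only with Renilla not read in this screen; 0% = Sendai virus plus DMSO and 100% = medium plus DMSO without virus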). As to conditions: HEK293 RL24 IRF3 luciferase reporter, at 10 µM, stronger effect = higher value.
The nature of assay [11]: TLR3 IRF3 reporter activation blockers – cell-based, poly I:C stimulus, luciferase, 10K MLSCN set, primary screen (AID 602277;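 active means inhibition of the reporter signal at or above 50%; inactive means inhibition below 50%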). As to conditions: HEK293-TLR3 RL24 IRF3 luciferase reporter, at 10 µM, stronger effect = higher value.
Assay [12] can be described thus: reduction of polyQ htt aggregates in cells – imaging, exon1htt(103Q)mCFP cells, high-content imaging, primary screen (AID 483;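 active means visual image review flags a hit and inhibition of aggregation exceeds 20%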;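 further: compound exposure lasted 3 days before fixation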;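 on nuclei count: percent of the per-plate median nuclei count of sample wells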). As to conditions: exon1htt(103Q)mCFP cell line, aggregate imaging, at 2 µM; inhibition of aggregation: stronger effect = higher value; nuclei count: measured here: cell count, toxicity.
The mark [13] stands for this setting: measured here: cell density z-score.
[14] abbreviates: measured here: nuclear c-Myc green intensity z-score.
Setting [15] is: measured here: nuclear pErk red intensity z-score, stronger effect = higher value.

The structures appear in SMILES notation. Where “and” joins values, the source holds several entries; their conditions need not be identical. Equal entries are not always repeated. Calls of active or inactive are those of the source.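 How the source made its calls, unless noted: active means inhibition at or above 50% relative to wild type and mutant plate controls; inactive means inhibition below 50%.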

Chain of Alpha-2C adrenergic receptor (Homo sapiens) (P18825 whole entry, looked up): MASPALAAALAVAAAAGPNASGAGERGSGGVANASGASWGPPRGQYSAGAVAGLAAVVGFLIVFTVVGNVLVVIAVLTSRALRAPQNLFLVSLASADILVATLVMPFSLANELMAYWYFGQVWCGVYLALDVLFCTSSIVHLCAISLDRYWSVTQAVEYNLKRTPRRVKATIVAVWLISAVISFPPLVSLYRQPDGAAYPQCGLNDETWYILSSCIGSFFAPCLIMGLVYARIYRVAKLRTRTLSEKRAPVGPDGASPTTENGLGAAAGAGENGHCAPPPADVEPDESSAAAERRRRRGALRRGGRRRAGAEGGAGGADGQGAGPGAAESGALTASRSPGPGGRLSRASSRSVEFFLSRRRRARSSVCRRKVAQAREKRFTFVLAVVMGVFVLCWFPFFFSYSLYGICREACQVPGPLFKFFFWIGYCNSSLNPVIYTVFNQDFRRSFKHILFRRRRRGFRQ
Chain of Voltage-gated potassium channel subunit beta-2 (Rattus norvegicus) (P62483 whole entry, looked up): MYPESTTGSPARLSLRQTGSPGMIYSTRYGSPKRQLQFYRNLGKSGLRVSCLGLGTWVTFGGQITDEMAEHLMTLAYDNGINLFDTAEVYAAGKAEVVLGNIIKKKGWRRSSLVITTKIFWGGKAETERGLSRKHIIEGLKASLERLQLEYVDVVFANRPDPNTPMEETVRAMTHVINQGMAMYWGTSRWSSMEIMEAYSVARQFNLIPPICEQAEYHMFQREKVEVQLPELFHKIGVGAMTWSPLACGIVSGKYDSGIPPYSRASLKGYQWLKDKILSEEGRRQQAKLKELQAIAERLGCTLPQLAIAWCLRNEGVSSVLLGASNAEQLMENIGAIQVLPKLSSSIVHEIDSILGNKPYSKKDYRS
Chain of Dual specificity protein phosphatase 6 (Homo sapiens) (Q16828 whole entry, looked up): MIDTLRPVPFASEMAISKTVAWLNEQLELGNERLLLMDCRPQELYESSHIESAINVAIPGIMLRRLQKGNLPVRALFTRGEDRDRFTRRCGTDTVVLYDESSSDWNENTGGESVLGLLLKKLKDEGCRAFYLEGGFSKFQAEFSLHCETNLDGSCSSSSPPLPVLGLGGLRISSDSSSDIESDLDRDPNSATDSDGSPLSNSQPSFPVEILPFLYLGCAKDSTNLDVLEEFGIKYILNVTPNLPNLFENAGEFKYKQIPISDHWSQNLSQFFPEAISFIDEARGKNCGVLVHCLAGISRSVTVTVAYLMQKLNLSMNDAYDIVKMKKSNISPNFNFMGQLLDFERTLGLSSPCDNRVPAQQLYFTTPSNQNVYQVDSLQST

Regarding `O=C(O)CCNC(=O)c1ccccc1`, in assay [1], the cell count was determined as 571. In addition, the inhibition in assay [1] is -4.9% (inactive); in assay [2] it was -50.2% (inactive); in assay [4] it was 17.3% (inactive); in assay [9], 27.8% (inactive); in [10] it was -13.3% (inactive); in [11], -8.8% (inactive). Besides, the nuclei count in assay [2] stood at 97.2%. Moreover, the figures for the z-score in assay [3] (setting [13]), in assay [3] (setting [14]) and in assay [3] (setting [15]) were -0.0639, -0.161 and -1.08, respectively. Moreover, the fluorescence slope in [5] was -0.479 (inactive). Further, in assay [6], the NADPH fluorescence slope was 2.2e-06 (inactive). Also, the slope in [7] was 0.00491 (inactive). Further, the call in [8] was inactive.
With `Clc1ccc2c(c1)C(N1CCNCC1)=Nc1ccccc1O2`, the cell count in [1] turned out to be 676. Moreover, the inhibition in [1] is -0.2% (inactive); in assay [2], -61.7% (inactive); in assay [4], -7.45% (inactive); in [9], -13.2% (inactive) and 2.47% (inactive); in [10] it was 1.94% (inactive); in assay [11], 23.6% (inactive). Moreover, the inhibition of aggregation in [12] is 16.3% (inactive). The nuclei count in assay [12] was determined as 73.5%; in [2], 119%. Further, the z-score in assay [3] (setting [13]) is -1.22; in assay [3] (setting [14]), -0.679; in [3] (setting [15]), 1.28. Besides, in assay [5], the fluorescence slope is -0.471 (inactive). In addition, the NADPH fluorescence slope in [6] is -7.1e-06 (inactive). Also, in assay [8], the outcome was “inactive; toxic”.
Regarding `CCCn1c(=O)[nH]c(=O)c2[nH]cnc21`, the cell count in assay [1] was 615. The inhibition in assay [1] was -1.8% (inactive); in assay [2], -98.8% (inactive); in assay [4], 19% (inactive); in assay [9], 4.71% (inactive) and 14.1% (inactive); in [10] it was 18.8% (inactive); in [11], 33.6% (inactive). Further, the nuclei count in assay [2] is 137%. Also, the z-score in [3] (setting [13]) was 2.73; in assay [3] (setting [14]), -1.33; in [3] (setting [15]), 0.0338. The fluorescence slope in assay [5] is -0.494 (inactive). For the same compound, the NADPH fluorescence slope in assay [6] is -7.3e-05 (inactive). For the same compound, the slope in [7] is 0.00482 (inactive). Moreover, the compound was called inactive in [8].
As for `COc1ccc2c(C)nc(Nc3nc(C)cc(C)n3)nc2c1`, in assay [1], the cell count amounted to 644. Further, the inhibition in [1] is -5.8% (inactive); in assay [4] it was -5.95% (inactive); in assay [9], -4.58% (inactive); in [10], 14% (inactive); in [11] it was 20% (inactive). Further, the inhibition of aggregation in assay [12] is -15.4% (inactive). In assay [12], this compound returned a nuclei count of 116%. Further, the z-score in [3] (setting [13]) was -1.03; in [3] (setting [14]), 0.468; in assay [3] (setting [15]), -0.248. In addition, the fluorescence slope in assay [5] was -0.534 (inactive). For the same compound, the NADPH fluorescence slope in assay [6] is -1e-05 (inactive). In [7], the slope is 0.00447 (inactive). For the same compound, the compound was called inactive in assay [8].
With `CN/C(=C/[N+](=O)[O-])NCCSCc1ccc(CN(C)C)o1`, in assay [1], the cell count came to 593. Besides, the inhibition is -4.1% (inactive) in assay [1]; -23.6% (inactive) in assay [2]; 16.8% (inactive) in assay [4]; -22.8% (inactive) in assay [9]; 13.1% (inactive) in [10]; 30.9% (inactive) in assay [11]. The compound further had a nuclei count in [2] of 105%. Also, the z-score is 1.15 in assay [3] (setting [13]), -0.304 in [3] (setting [14]) and -1.85 in assay [3] (setting [15]). Further, the fluorescence slope in assay [5] was -0.46 (inactive). Further, in assay [6], the NADPH fluorescence slope was 1.7e-05 (inactive). Moreover, the slope in assay [7] is 0.00584 (inactive). The call in assay [8] was inactive.
